Compounds without any hit were thinned out: in the full panel of roughly 83,000, 20% have a hit.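 Compound tested at a single concentration for 48 hours in 96-well plates; a percent growth value below 10 was scored as active.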 A number with no mark means an inactive call. Calls of active or inactive are those of the source.

This assay deals with SNB-75 CNS. In words: NCI-60 one-dose screen, 48 h (100 = growth as untreated, 0 = no growth, -100 = all killed). The settings on record: 10 µM unless noted. As for the experimental part: Growth inhibition of the SNB-75 human tumor cell line is measured as a screen for anti-cancer activity. Cells are grown in 96 well plates and exposed to the test compound for 48 hours. Compounds are tested at a single concentration, which is 10^-5 M for most compounds. The reported endpoint is percent growth (GI% or GIPRCNT), where numbers from 0 - 100% represent growth inhibition, and numbers from -100% - 0 represent cell death. For example, a value of 40 represents 60% growth inhibition. A value of 0 means no net growth occurred over the course of the experiment. A value of -40 indicates 40% of cells at the beginning of the experiment died by the end of the experiment. A value of -100 means all cells are dead at the end of the experiment.
NCI-60 Human Tumor Cell Lines Screen was performed using the standard one-dose NCI protocol, which is described in more detail at https://dtp.cancer.gov/discovery_development/nci-60/default.htm.
Compounds with GIPRCNT values below 10 were considered active. Activity score was based on GIPRCNT using the following formula: […]
Score is 0 for GIPRCNT values of 100 or above, 50 for GIPRCNT values of 0, and 100 for GIPRCNT values of -100.
Take `O=C(Cc1ccc(/C=C/C(=O)c2ncc[nH]2)cc1)Nc1ccc(Cl)cc1`: the growth was 25.3%.

For `COc1cc2nc(-c3ccc(Cl)cc3)cc(OCCCN3CCOCC3)c2cc1OC`, the growth is 37.5%.

For `O=[N+]([O-])CC(c1ccccc1)c1c[nH]c2ccccc12` (stereo not given), the growth is 27.2%.

Regarding `NS(=O)(=O)c1ccc(CCN2C(=O)C=CC2=O)cc1`, the growth was 99.3%.

For the molecule `CCCCOc1ccc(/C(C)=N/Nc2cc(C)nc3ccc(Br)cc23)cc1`, the growth was 103%.

Consider `COc1cccc(-c2nc3occn3c2-c2ccnc(NCCCNS(=O)(=O)c3ccc(C(F)(F)F)cc3)n2)c1`, for which the growth is 103%.

On to `N#C/C(=C\c1ccc(C(F)(F)F)cc1)c1cc2ccccc2[nH]1`, for which the growth was 89%.

Consider `O=C1c2cccc3c(-c4ccc5c(c4)ncn5C4CCCCC4)ccc(c23)C(=O)N1CCO`, for which the growth is 86.6%.

On to `COc1cc2oc(-c3cccc(C(=O)Nc4ccccc4)c3)cc(=O)c2c(O)c1OC`, for which the growth is 21.8%.

Regarding `[O-][n+]1c(Cl)cc(Cl)c2ccccc21`, the growth is 101%.

For `Cn1c(N2NC(=O)C(N=Nc3ccc(S(N)(=O)=O)cc3)C2=O)nc(-c2ccco2)c(C#N)c1=O` (stereo not given), the growth is 64.5%.

In the case of `O=C(Cc1ccccc1)NNc1nc(Cl)nc(N2CCN(C(c3ccccc3)c3ccccc3)CC2)n1`, the growth was 96%.

On to `OC(c1cccc(C(F)(F)F)c1)c1cnccc1NC1CCCCC1` (stereo not given), for which the growth is 72.1%.

For `CCCCCOc1ccc(/C=N/Nc2cc(C)nc3ccc(Cl)cc23)cc1`, the growth is 41%.

With `CCOC(=O)c1cc(C#N)n2ccc3ccccc3c12`, the growth is 76.2%.

As for `OC(c1ccc(F)c(C(F)(F)F)c1)c1cnccc1NC1CCCCC1` (stereo not given), the growth was 68.7%.

`CCOC(=O)Nc1ccc(-c2ccc3c(c2)NC(=O)/C3=C\c2ccc[nH]2)cc1`: the growth is 89%.

For the molecule `O=C(CCN1CCCC1)Nc1ccc2c(NCc3ccccc3)c3ccccc3nc2c1`, the growth was -15.4% (active).

On to `O=C(/C=C/c1ccc[nH]1)c1ccc(-n2ccc(C(F)(F)F)n2)c(F)c1`, for which the growth is 75.6%.

In the case of `CCOC(=O)C1=C(CCl)NC(=O)NC1c1ccc2c(c1)OCO2` (stereo not given), the growth is 77.6%.

With `O=C1c2ccc3c4c(ccc(c24)C(=O)N1CCCNCc1ccccc1F)C(=O)N(CCCNCc1ccccc1F)C3=O`, the growth is -98.2% (active).

As for `O=C(/C=C/c1ccc(Cl)cc1)c1ccc(NC(=O)N2CCN(c3cc4c(cc3F)c(=O)c(C(=O)O)cn4C3CC3)CC2)cc1`, the growth is 92.1%.

As to `Cc1cc2c(C(=O)NCC#N)cccc2n1-c1nc2c(c(NCc3ccccc3)n1)CCCC2`, the growth was -11.4% (active).

As to `CCN(CC)CCn1c(=O)c2cc(OC)c(OC)cc2c2ccc3cc4c(cc3c21)OCO4`, the growth was 47.9%.

On to `Cn1nc(CC#N)c2c(=N)n(N)cnc21`, for which the growth was 87.4%.

Turning to `NS(=O)(=O)c1ccc(Cn2c(SCC(=O)N/N=C/c3ccccc3O)nc3ccccc3c2=O)cc1`, the growth is 84.3%.

With `CCCCCCNC(=O)Nc1ccc2cc3ccc(NC(=O)NCCCCCC)cc3nc2c1`, the growth is -16.3% (active).

As to `CCOC(=O)CCN(CC(C)C)C(=S)Nc1ccccc1`, the growth was 105%.

As to `O=C(CCN1CCCC1)c1ccc([N+](=O)[O-])cc1`, the growth is 84%.

In the case of `Nc1nc(Nc2ccccc2SSc2ccccc2Nc2nc(N)nc(-c3cccs3)n2)nc(-c2ccsc2)n1`, the growth was 98.3%.

In the case of `Cc1cc(C(=O)/C=C/c2ccc[nH]2)ccc1-n1ccc(C(F)(F)F)n1`, the growth is 63.2%.

Regarding `Cc1cc(C)c(S(=O)(=O)Oc2ccccc2[N+](=O)[O-])c(C)c1`, the growth is -18.4% (active).

Consider `CCc1ccc(CNc2ccc(N3CCOCC3)c(C(=O)O)c2)cc1`, for which the growth is 99.2%.

Regarding `N/C(=N\C(N)=N\c1nc2ccccc2s1)c1ccnc(Br)c1`, the growth is -13.2% (active).

Take `O=C1NN(C(=O)c2ccccc2)C(c2ccc(Cl)c(Cl)c2)=C/C1=C\c1ccc([N+](=O)[O-])cc1`: the growth was 65.3%.

In the case of `Cc1cc2nc3c4cc(C=O)ccc4n(CCN(C)C)c3nc2cc1C`, the growth was 28.2%.

With `Oc1c(Cl)cc(Cl)c(Cl)c1CNCCNCc1c(O)c(Cl)cc(Cl)c1Cl`, the growth was 51.9%.

With `Cc1ccc(-n2c3c(c(-c4ccccc4)c2-c2ccccc2)C2=NCCN2C=N3)cc1`, the growth was 70.5%.

Take `COc1cc(/C=C\c2cc(/C=C\c3ccc(O)c(OC)c3)n(C(=O)COc3ccccc3)n2)ccc1O`: the growth is 22.7%.

As to `C=C1C(=O)O[C@H]2[C@H]1CC/C(CNC(=O)C(C)c1ccc(CC(C)C)cc1)=C\CC[C@@]1(C)O[C@@H]21` (stereo not given in full), the growth was 64.5%.

These data come from PubChem BioAssay (NCI).
